Measurements: PubChem BioAssay (NCATS)
Results filed as inconclusive are left out. Activity calls are given as the source filed them. Calls come from the whole dose curve; as a rule, active = well fitted curve in the direction sought with a large enough effect; inconclusive = small, poorly fitted or top-dose-only effect, or another doubt; inactive = no such curve, though single readings can be large; an effect the other way counts as inactive or inconclusive.

Tests used:
[1] = Quantitative High-Throughput drug screen in 47 multiple myeloma cell lines against the NCATS MIPE library collection: OPM1_PLB cell viability assay (AID 1918989); note: nearly all actives have a fitted effect of over 40% in size; note: potency is the fitted concentration of half-maximal effect
How it was run: (§1)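 qHTS format: cells plated (500/well), pin-dosed with MIPE 4.0 compounds, kept 48 h at 37 °C. Readout was CellTiter-Glo luminescence, median RLU.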

[2] = Quantitative High-Throughput drug screen in 47 multiple myeloma cell lines against the NCATS MIPE library collection: U266_ATCC cell viability assay (AID 1919864); note: nearly all actives have a fitted effect of over 35% in size; note: potency is the fitted concentration of half-maximal effect
How it was run: as §1

[3] = Quantitative High-Throughput drug screen in 47 multiple myeloma cell lines against the NCATS MIPE library collection: XG6_PLB cell viability assay (AID 1919865); note: nearly all actives have a fitted effect of over 40% in size; note: potency is the fitted concentration of half-maximal effect
How it was run: as §1

[4] = Quantitative High-Throughput drug screen in 47 multiple myeloma cell lines against the NCATS MIPE library collection: XG1_PLB cell viability assay (AID 1919866); note: nearly all actives have a fitted effect of over 35% in size; note: potency is the fitted concentration of half-maximal effect
How it was run: as §1

[5] = Quantitative High-Throughput drug screen in 47 multiple myeloma cell lines against the NCATS MIPE library collection: PE2_PLB cell viability assay (AID 1919869); note: nearly all actives have a fitted effect of over 35% in size; note: potency is the fitted concentration of half-maximal effect
How it was run: as §1

[6] = Quantitative High-Throughput drug screen in 47 multiple myeloma cell lines against the NCATS MIPE library collection: OPM2_DSMZ cell viability assay (AID 1919872); note: nearly all actives have a fitted effect of over 30% in size
How it was run: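 CellTiter-Glo ATP luminescence gave viability after 48 h compound treatment at 37C of 500 multiple myeloma cells per well. Normalisation used DMSO-only wells as 100% and media-only wells as 0% viability; primary qHTS of approved and investigational drugs.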

[7] = Quantitative High-Throughput drug screen in 47 multiple myeloma cell lines against the NCATS MIPE library collection: KMS11_JCRBsus cell viability assay (AID 1919873); note: nearly all actives have a fitted effect of over 50% in size; note: potency is the fitted concentration of half-maximal effect
How it was run: as §1

[8] = Quantitative High-Throughput drug screen in 47 multiple myeloma cell lines against the NCATS MIPE library collection: UTMC2_PLB cell viability assay (AID 1919868); settings: CellTiter-Glo ATP luminescence, 48 h; viability (% of DMSO control): at 45.8 µM (top of the series); note: nearly all actives have a fitted effect of over 55% in size; note: potency is the fitted concentration of half-maximal effect
How it was run: as §1

[9] = Quantitative High-Throughput drug screen in 47 multiple myeloma cell lines against the NCATS MIPE library collection: KMS28BM_JCRB cell viability assay (AID 1919874); note: nearly all actives have a fitted effect of over 35% in size; note: potency is the fitted concentration of half-maximal effect
How it was run: as §1

[10] = Quantitative High-Throughput drug screen in 47 multiple myeloma cell lines against the NCATS MIPE library collection: VP6_DJ cell viability assay (AID 1919867); note: nearly all actives have a fitted effect of over 40% in size; note: potency is the fitted concentration of half-maximal effect
How it was run: as §1

[11] = Quantitative High-Throughput drug screen in 47 multiple myeloma cell lines against the NCATS MIPE library collection: RPMI8226_ATCC cell viability assay (AID 1919871); note: nearly all actives have a fitted effect of over 30% in size; note: potency is the fitted concentration of half-maximal effect
How it was run: as §1

[12] = Quantitative High-Throughput drug screen in 47 multiple myeloma cell lines against the NCATS MIPE library collection: SKMM1_PLB cell viability assay (AID 1919863); settings: SKMM1 myeloma viability, CellTiter-Glo ATP, 48 h; viability: stronger effect = lower value; note: nearly all actives have a fitted effect of over 35% in size; note: potency is the fitted concentration of half-maximal effect
How it was run: as §1

[13] = Quantitative High-Throughput drug screen in 47 multiple myeloma cell lines against the NCATS MIPE library collection: OCIMY5_PLB cell viability assay (AID 1918988); note: nearly all actives have a fitted effect of over 65% in size; note: potency is the fitted concentration of half-maximal effect
How it was run: as §1

[14] = Quantitative High-Throughput drug screen in 47 multiple myeloma cell lines against the NCATS MIPE library collection: PCM6_Riken cell viability assay (AID 1919870); note: nearly all actives have a fitted effect of over 30% in size; note: potency is the fitted concentration of half-maximal effect
How it was run: as §1

[15] = target: Cytochrome P450 2D6 (Homo sapiens) (UniProt P10635); assay: qHTS for inhibitors of CYP2D6 against the NCATS DSHEA and TCM libraries (AID 1919972); note: % is set by controls: 0 for no effect and ±100 for the full control effect
Cytochrome P450 2D6 (Homo sapiens), sequence (P10635 whole entry, looked up): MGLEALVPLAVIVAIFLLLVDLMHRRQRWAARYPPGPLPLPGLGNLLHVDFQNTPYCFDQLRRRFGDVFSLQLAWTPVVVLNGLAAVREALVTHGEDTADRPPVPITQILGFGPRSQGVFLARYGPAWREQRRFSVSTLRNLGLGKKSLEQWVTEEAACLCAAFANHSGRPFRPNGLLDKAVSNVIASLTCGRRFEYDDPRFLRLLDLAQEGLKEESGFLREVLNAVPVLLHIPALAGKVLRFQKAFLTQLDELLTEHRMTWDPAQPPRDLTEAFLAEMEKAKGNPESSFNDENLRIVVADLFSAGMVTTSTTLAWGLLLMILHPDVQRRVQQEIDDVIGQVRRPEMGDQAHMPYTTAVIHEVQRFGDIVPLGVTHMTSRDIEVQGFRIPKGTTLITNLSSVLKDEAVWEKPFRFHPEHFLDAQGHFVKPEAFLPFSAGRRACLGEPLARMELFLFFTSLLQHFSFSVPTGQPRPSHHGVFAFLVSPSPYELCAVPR
How it was run: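 CYP2D6 enzyme with pro-luciferin substrate in manufacturer buffer (typically 100 mM KPO4), preincubated 15 min RT with substances (most at 19.5 nM upward); NADPH regeneration system (1x) started 30–45 min RT reaction; P450-Glo luminescence read after 30 min; quinidine as intraplate control.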

[16] = target: Cytochrome P450 2C9 (Homo sapiens) (UniProt P11712); assay: qHTS for inhibitors of CYP2C9 against the NCATS DSHEA and TCM libraries (AID 1919973); note: potency is the fitted concentration of half-maximal effect
Cytochrome P450 2C9 (Homo sapiens), sequence (P11712 whole entry, looked up, canonical isoform): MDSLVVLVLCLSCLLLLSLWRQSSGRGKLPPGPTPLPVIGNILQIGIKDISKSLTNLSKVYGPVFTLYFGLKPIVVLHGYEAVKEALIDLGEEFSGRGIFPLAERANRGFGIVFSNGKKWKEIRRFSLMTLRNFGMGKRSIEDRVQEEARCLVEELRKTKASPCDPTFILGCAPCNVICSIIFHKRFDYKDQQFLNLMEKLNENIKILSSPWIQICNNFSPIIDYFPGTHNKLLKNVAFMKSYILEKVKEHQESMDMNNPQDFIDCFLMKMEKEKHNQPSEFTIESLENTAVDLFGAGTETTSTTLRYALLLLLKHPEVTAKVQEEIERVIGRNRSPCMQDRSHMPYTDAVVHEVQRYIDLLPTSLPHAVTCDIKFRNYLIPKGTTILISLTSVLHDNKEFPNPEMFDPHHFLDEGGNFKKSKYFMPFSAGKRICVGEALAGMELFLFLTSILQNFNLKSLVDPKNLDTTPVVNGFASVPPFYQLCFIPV
How it was run: (§2)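 Each CYP isoform and its pro-luciferin substrate, at isoform-specific final concentrations, were preincubated 15 min at RT with substances. NADPH regeneration solution (1x) started a 30-45 min reaction, and P450-Glo luminescence was read.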

[17] = target: Cytochrome P450 3A4 (Homo sapiens) (UniProt P08684); assay: qHTS for inhibitors of CYP3A4 against the NCATS DSHEA and TCM libraries (AID 1919971);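 note: % is set by controls: 0 for no effect and ±100 for the full control effect; inhibition lowers luminescence from luciferin made by CYP3A4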
Cytochrome P450 3A4 (Homo sapiens), sequence (P08684 whole entry, looked up): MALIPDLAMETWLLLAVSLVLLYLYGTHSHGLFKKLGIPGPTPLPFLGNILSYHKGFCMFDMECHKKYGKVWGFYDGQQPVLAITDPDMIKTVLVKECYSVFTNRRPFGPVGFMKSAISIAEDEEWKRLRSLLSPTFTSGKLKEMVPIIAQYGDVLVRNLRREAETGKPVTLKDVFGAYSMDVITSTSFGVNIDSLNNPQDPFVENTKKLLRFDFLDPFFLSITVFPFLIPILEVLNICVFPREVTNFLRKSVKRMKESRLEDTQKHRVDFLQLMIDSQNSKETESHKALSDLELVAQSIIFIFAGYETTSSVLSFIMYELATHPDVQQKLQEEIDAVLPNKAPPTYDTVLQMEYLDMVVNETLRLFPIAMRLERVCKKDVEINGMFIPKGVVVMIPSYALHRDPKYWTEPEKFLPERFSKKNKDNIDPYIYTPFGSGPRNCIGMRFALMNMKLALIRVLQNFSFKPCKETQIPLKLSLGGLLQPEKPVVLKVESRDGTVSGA
How it was run: as §2

COc1ccc(CCC(=O)Nc2nc3ccc(Cl)cc3s2)cc1OC
active: Potency [2] 16.6 µM | Potency [3] 23.5 µM | Potency [4] 16.6 µM | Potency [5] 23.5 µM | Potency [7] 11.8 µM
inactive: Potency [1] | Potency [6]

C=CC[N+]1([C@H]2C[C@H]3[C@@H]4CC[C@H]5C[C@H](O)[C@@H](N6CCOCC6)C[C@]5(C)[C@@H]4CC[C@]3(C)[C@H]2OC(C)=O)CCCC1
inactive: Potency [1] | Potency [2] | Potency [3] | Potency [4] | Potency [8] | Potency [5] | Potency [6] | Potency [7] | Potency [9]

NC(=O)c1ccc(N(C(N)=O)c2c(F)cccc2F)nc1-c1ccc(F)cc1F
active: Potency [3] 1.48 µM | Potency [4] 2.96 µM | Potency [10] 16.6 µM | Potency [8] 9.35 µM | Potency [5] 16.6 µM
inactive: Potency [2] | Potency [11] | Potency [6] | Potency [7] | Potency [9]

O=C(CO)N1CCC(c2[nH]nc(-c3ccc(Cl)cc3)c2-c2ccncn2)CC1
active: Potency [1] 3.32 µM | Potency [12] 0.59 µM
inactive: Potency [2] | Potency [4] | Potency [11] | Potency [6]

C[C@H](c1ccc(F)cc1CCCC(=O)O)N(c1cc(F)ccc1F)S(=O)(=O)c1ccc(Cl)cc1
active: Potency [13] 14.8 µM | Potency [3] 2.64 µM | Potency [8] 14.8 µM | Potency [14] 6.62 µM | Potency [9] 16.6 µM

N[C@@H](CC(=O)N1CCn2c(nnc2C(F)(F)F)C1)Cc1cc(F)c(F)cc1F
inactive: Potency [3] | Potency [4] | Potency [10] | Potency [11] | Potency [6] | Potency [7]
active: Potency [5] 3.72 µM | Potency [9] 4.69 µM

C[C@@H](O)[C@H]1C(=O)N2C(C(=O)OCOC(=O)C(C)(C)C)=C(SC3CN(C4=NCCS4)C3)[C@H](C)[C@H]12
active: Potency [14] 23.5 µM
inactive: Potency [1] | viability [12] 111% | Potency [6] | Potency [7]

Cc1cc(NC(=O)Nc2ccc(N(C)C)cc2)c2cc(F)cc(F)c2n1
active: Potency [4] 3.32 µM
inactive: Potency [2] | Potency [3] | Potency [8] | Potency [5] | Potency [14] | Potency [9]

CCC[C@@H](NC(=O)[C@@H]1[C@H]2CCC[C@@H]2CN1C(=O)[C@@H](NC(=O)[C@@H](NC(=O)c1cnccn1)C1CCCCC1)C(C)(C)C)C(=O)C(=O)NC1CC1
active: Potency [13] 16.6 µM | Potency [4] 14.8 µM | Potency [11] 16.6 µM | Potency [9] 18.7 µM
inactive: Potency [8]

CC(=O)OCC(=O)[C@@]1(O)CC[C@H]2[C@@H]3CCC4=CC(=O)C=C[C@]4(C)[C@@H]3[C@@H](O)C[C@@]21C
active: Potency [12] 0.0074 µM
inactive: Potency [1] | Potency [2] | Potency [4] | Potency [5] | Potency [14]

CC(C)c1onc(-c2c(Cl)cccc2Cl)c1COc1ccc(C=Cc2cccc(C(=O)O)c2)c(Cl)c1
inactive: viability [12] 113% | Potency [4] | Potency [5] | Potency [11] | Potency [7] | Potency [9]

COc1cc(F)c(C(C)C)cc1-c1ccc(C(F)(F)F)cc1CN1C(=O)O[C@H](c2cc(C(F)(F)F)cc(C(F)(F)F)c2)[C@@H]1C
inactive: Potency [1] | Potency [7] | Potency [9]
active: Potency [3] 20.9 µM | Potency [4] 26.4 µM | Potency [14] 23.5 µM | Potency [11] 1.66 µM

O=c1cc(-c2ccc(O)c(O)c2)oc2cc(O)cc(O)c12
active: Potency [3] 14.8 µM | Potency [10] 11.8 µM | Potency [16] 11.2 µM
inactive: Potency [14] | Potency [11] | Potency [7] | Potency [9] | outcome [15]

O=C(O)Cc1cccc(OCCCN(Cc2cccc(C(F)(F)F)c2Cl)CC(c2ccccc2)c2ccccc2)c1
active: Potency [1] 18.7 µM | Potency [12] 11.8 µM | Potency [4] 20.9 µM | Potency [10] 16.6 µM | Potency [5] 16.6 µM | Potency [14] 18.7 µM | Potency [11] 23.5 µM
inactive: Potency [2]

O=C(Nc1cccc2c(=O)cc(-c3nn[nH]n3)oc12)c1ccc(OCCCCc2ccccc2)cc1
active: Potency [1] 18.7 µM | Potency [3] 26.4 µM | Potency [4] 26.4 µM | Potency [8] 14.8 µM | Potency [5] 26.4 µM | Potency [7] 23.5 µM
inactive: Potency [6]

Cc1cc2nc3c(=O)[nH]c(=O)nc-3n(CC(O)C(O)C(O)CO)c2cc1C (centres undefined)
active: Potency [1] 18.7 µM | Potency [12] 20.9 µM | Potency [3] 7.43 µM
inactive: Potency [2] | Potency [8] | Potency [5] | Potency [6] | Potency [7] | outcome [17] | Potency [16]

Cc1ccc2c(c1)c1c(n2CCc2ccc(C)nc2)CCN(C)C1
inactive: Potency [2] | Potency [5] | Potency [7] | Potency [9]
active: Potency [3] 16.6 µM

CCCCCCCCCCCCCCCC(=O)O[C@H]1[C@@H](O)[C@@H](O)[C@@H]([C@H](NC(=O)[C@@H]2C[C@@H](CCC)CN2C)[C@H](C)Cl)O[C@@H]1SC
active: Potency [2] 18.7 µM | Potency [5] 10.5 µM | Potency [11] 3.32 µM
inactive: Potency [13] | Potency [4] | Potency [10] | Potency [14] | Potency [6] | Potency [7]

COc1nccc(-c2c(-c3ccc(F)cc3)ncn2C2CCC(O)CC2)n1 (centres undefined)
active: Potency [1] 10.5 µM | Potency [12] 0.0296 µM | Potency [2] 2.96 µM | Potency [5] 18.7 µM | Potency [11] 1.18 µM | Potency [7] 4.18 µM

CC(C)c1c(C(=O)Nc2ccccc2)c(-c2ccccc2)c(-c2ccc(F)cc2)n1CC[C@H](O)C[C@@H](O)CC(=O)O
active: Potency [1] 6.62 µM | Potency [12] 18.7 µM | Potency [3] 18.7 µM | Potency [4] 13.2 µM | Potency [5] 11.8 µM | Potency [14] 16.6 µM | Potency [7] 10.5 µM

C[C@]12CCC3=C4CCC(=O)C=C4CC[C@@H]3[C@H]1CC[C@@]2(O)CC#N
inactive: viability [12] 162% | Potency [2] | Potency [4] | Potency [5] | Potency [11] | Potency [6]

Cc1nc2c([nH]1)CCN(C(=O)c1ccc(NC(=O)c3ccccc3-c3ccccc3)cc1)c1ccccc1-2
inactive: Potency [4] | Potency [9]
